Experimental findings from publication PMC11006913 are described below.

Assay in all cases: PBM; 200 nM protein, PBS
What all share (details): dsDNA, one strand shown

Assay [1] concerns the target ALX3 (Homo sapiens, UniProt O95076 139-225, N203Q).
Assay [2] deals with ALX3 (Homo sapiens, UniProt O95076 139-225).
Assay [3] concerns the target VAX1 (Homo sapiens, UniProt Q5SQQ9 86-172).
The target in assay [4] is ALX3 (Homo sapiens, UniProt O95076 139-225, L168Q).
In assay [5] the target is ALX3 (Homo sapiens, UniProt O95076 139-225, L168V).
Sequence of ALX3 (Homo sapiens, UniProt O95076 139-225, L168V) (O95076 139-225 L168V): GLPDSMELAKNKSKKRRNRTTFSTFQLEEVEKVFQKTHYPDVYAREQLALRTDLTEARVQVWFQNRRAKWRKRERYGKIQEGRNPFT
Assay [6] concerns the target VAX1 (Homo sapiens, UniProt Q5SQQ9 86-172, T142I).
The target of assay [7] is ALX3 (Homo sapiens, UniProt O95076 139-225, N203S).
Sequence of ALX3 (Homo sapiens, UniProt O95076 139-225, N203S) (O95076 139-225 N203S): as the sequence (O95076 139-225 L168V) above, with V30L, N65S counted along it
Assay [8] concerns the target VAX1 (Homo sapiens, UniProt Q5SQQ9 86-172, K157R).
Assay [9] addresses HOXC9 (Homo sapiens, UniProt P31274 178-260, K195R).
In assay [10] the target is HOXC9 (Homo sapiens, UniProt P31274 178-260).
Sequence of HOXC9 (Homo sapiens, UniProt P31274 178-260) (P31274 178-260): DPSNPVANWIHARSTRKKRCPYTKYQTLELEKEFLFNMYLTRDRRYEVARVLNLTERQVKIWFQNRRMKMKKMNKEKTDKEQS
For assay [11], the target named is HOXC9 (Homo sapiens, UniProt P31274 178-260, R193K).
Sequence of HOXC9 (Homo sapiens, UniProt P31274 178-260, R193K) (P31274 178-260 R193K): as the sequence (P31274 178-260) above, with R16K counted along it
For assay [12], the target named is HOXC9 (Homo sapiens, UniProt P31274 178-260, R222W).
Sequence of HOXC9 (Homo sapiens, UniProt P31274 178-260, R222W) (P31274 178-260 R222W): as the sequence (P31274 178-260) above, with R45W counted along it
Assay [13] concerns the target HOXA4 (Homo sapiens, UniProt Q00056 201-287, W262R).
Assay [14] concerns the target HOXA4 (Homo sapiens, UniProt Q00056 201-287, R217L).
The target in assay [15] is HOXA4 (Homo sapiens, UniProt Q00056 201-287).
Sequence of HOXA4 (Homo sapiens, UniProt Q00056 201-287) (Q00056 201-287): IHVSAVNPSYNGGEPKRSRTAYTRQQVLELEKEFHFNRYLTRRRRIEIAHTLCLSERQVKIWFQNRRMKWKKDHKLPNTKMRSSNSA
In assay [16] the target is HOXA4 (Homo sapiens, UniProt Q00056 201-287, W262F).
Sequence of HOXA4 (Homo sapiens, UniProt Q00056 201-287, W262F) (Q00056 201-287 W262F): as the sequence (Q00056 201-287) above, with W62F counted along it
The target in assay [17] is HOXB6 (Homo sapiens, UniProt P17509 132-218, K202E).
Sequence of HOXB6 (Homo sapiens, UniProt P17509 132-218, K202E) (P17509 132-218 K202E): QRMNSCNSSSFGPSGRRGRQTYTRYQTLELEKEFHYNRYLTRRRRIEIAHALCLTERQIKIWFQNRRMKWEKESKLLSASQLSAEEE
Assay [18] deals with HOXB6 (Homo sapiens, UniProt P17509 132-218).
Sequence of HOXB6 (Homo sapiens, UniProt P17509 132-218) (P17509 132-218): as the sequence (P17509 132-218 K202E) above, with E71K counted along it
The target of assay [19] is HOXA7 (Homo sapiens, UniProt P31268 116-202).
Sequence of HOXA7 (Homo sapiens, UniProt P31268 116-202) (P31268 116-202): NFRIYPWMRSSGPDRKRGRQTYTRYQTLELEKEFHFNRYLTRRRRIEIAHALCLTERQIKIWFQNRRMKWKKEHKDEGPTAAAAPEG
The target of assay [20] is HOXA7 (Homo sapiens, UniProt P31268 116-202, W177C).
Sequence of HOXA7 (Homo sapiens, UniProt P31268 116-202, W177C) (P31268 116-202 W177C): as the sequence (P31268 116-202) above, with W62C counted along it

Sequence of HOXA4 (Homo sapiens, UniProt Q00056 201-287, R217L) (Q00056 201-287 R217L): as the sequence (Q00056 201-287) above, with R17L counted along it
Sequence of VAX1 (Homo sapiens, UniProt Q5SQQ9 86-172, T142I) (Q5SQQ9 86-172 T142I): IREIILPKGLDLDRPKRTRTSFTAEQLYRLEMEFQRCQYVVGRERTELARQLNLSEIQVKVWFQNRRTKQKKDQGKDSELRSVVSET
Sequence of VAX1 (Homo sapiens, UniProt Q5SQQ9 86-172, K157R) (Q5SQQ9 86-172 K157R): as the sequence (Q5SQQ9 86-172 T142I) above, with I57T, K72R counted along it
Sequence of HOXA4 (Homo sapiens, UniProt Q00056 201-287, W262R) (Q00056 201-287 W262R): as the sequence (Q00056 201-287) above, with W62R counted along it
Sequence of ALX3 (Homo sapiens, UniProt O95076 139-225, N203Q) (O95076 139-225 N203Q): as the sequence (O95076 139-225 L168V) above, with V30L, N65Q counted along it
Sequence of ALX3 (Homo sapiens, UniProt O95076 139-225, L168Q) (O95076 139-225 L168Q): as the sequence (O95076 139-225 L168V) above, with V30Q counted along it
Sequence of HOXC9 (Homo sapiens, UniProt P31274 178-260, K195R) (P31274 178-260 K195R): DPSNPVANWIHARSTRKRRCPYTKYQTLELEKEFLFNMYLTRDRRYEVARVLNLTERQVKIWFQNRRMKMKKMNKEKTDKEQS
Sequence of ALX3 (Homo sapiens, UniProt O95076 139-225) (O95076 139-225): as the sequence (O95076 139-225 L168V) above, with V30L counted along it
Sequence of VAX1 (Homo sapiens, UniProt Q5SQQ9 86-172) (Q5SQQ9 86-172): as the sequence (Q5SQQ9 86-172 T142I) above, with I57T counted along it

In the case of CGCTGCGC, the binding signal in assay [1] was 7.75 upbm affinity estimate (log intensity, higher = more binding, comparable within an allelic series); in [2] it was 7.66 upbm affinity estimate (log intensity, higher = more binding, comparable within an allelic series); in assay [3], 7.4 upbm affinity estimate (log intensity, higher = more binding, comparable within an allelic series); in assay [4], 7.68 upbm affinity estimate (log intensity, higher = more binding, comparable within an allelic series); in [5], 7.68 upbm affinity estimate (log intensity, higher = more binding, comparable within an allelic series); in assay [6], 7.38 upbm affinity estimate (log intensity, higher = more binding, comparable within an allelic series). Further, the binding signal is 7.74 upbm affinity estimate (log intensity, higher = more binding, comparable within an allelic series) in assay [7] and 7.41 upbm affinity estimate (log intensity, higher = more binding, comparable within an allelic series) in assay [8].

Take GGGGGGAC: the binding signal in [9] is 9.27 upbm affinity estimate (log intensity, higher = more binding, comparable within an allelic series); in assay [10], 9.04 upbm affinity estimate (log intensity, higher = more binding, comparable within an allelic series); in assay [11], 9.37 upbm affinity estimate (log intensity, higher = more binding, comparable within an allelic series); in assay [3], 6.83 upbm affinity estimate (log intensity, higher = more binding, comparable within an allelic series); in assay [12], 9.31 upbm affinity estimate (log intensity, higher = more binding, comparable within an allelic series); in assay [6] it was 7.14 upbm affinity estimate (log intensity, higher = more binding, comparable within an allelic series). In addition, in assay [8], the binding signal was 7.04 upbm affinity estimate (log intensity, higher = more binding, comparable within an allelic series).

On to CCAGACGG, for which the binding signal in [9] is 9.56 upbm affinity estimate (log intensity, higher = more binding, comparable within an allelic series); in assay [10], 9.6 upbm affinity estimate (log intensity, higher = more binding, comparable within an allelic series); in [11], 9.51 upbm affinity estimate (log intensity, higher = more binding, comparable within an allelic series); in assay [12], 9.67 upbm affinity estimate (log intensity, higher = more binding, comparable within an allelic series).

As for GGGGGCCA, the binding signal in assay [13] was 9.65 upbm affinity estimate (log intensity, higher = more binding, comparable within an allelic series); in assay [14], 9.62 upbm affinity estimate (log intensity, higher = more binding, comparable within an allelic series); in [15] it was 9.83 upbm affinity estimate (log intensity, higher = more binding, comparable within an allelic series); in assay [16] it was 9.79 upbm affinity estimate (log intensity, higher = more binding, comparable within an allelic series).

On to CTCGGGCC, for which the binding signal was 8.97 upbm affinity estimate (log intensity, higher = more binding, comparable within an allelic series) in assay [17] and 8.82 upbm affinity estimate (log intensity, higher = more binding, comparable within an allelic series) in [18].

Regarding CGTCGCGC, the binding signal is 7.76 upbm affinity estimate (log intensity, higher = more binding, comparable within an allelic series) in [1]; 7.7 upbm affinity estimate (log intensity, higher = more binding, comparable within an allelic series) in assay [2]; 7.79 upbm affinity estimate (log intensity, higher = more binding, comparable within an allelic series) in [4]; 7.7 upbm affinity estimate (log intensity, higher = more binding, comparable within an allelic series) in assay [5]; 7.8 upbm affinity estimate (log intensity, higher = more binding, comparable within an allelic series) in assay [7].

Consider GTCCGGAC, for which the binding signal in assay [9] is 9.77 upbm affinity estimate (log intensity, higher = more binding, comparable within an allelic series); in assay [10] it was 9.72 upbm affinity estimate (log intensity, higher = more binding, comparable within an allelic series); in assay [11], 9.8 upbm affinity estimate (log intensity, higher = more binding, comparable within an allelic series); in assay [12] it was 9.89 upbm affinity estimate (log intensity, higher = more binding, comparable within an allelic series).

On to CCGGGCGC, for which the binding signal in assay [13] was 9.61 upbm affinity estimate (log intensity, higher = more binding, comparable within an allelic series); in assay [9], 9.34 upbm affinity estimate (log intensity, higher = more binding, comparable within an allelic series); in assay [14] it was 9.64 upbm affinity estimate (log intensity, higher = more binding, comparable within an allelic series); in assay [10] it was 9.51 upbm affinity estimate (log intensity, higher = more binding, comparable within an allelic series); in assay [11], 9.31 upbm affinity estimate (log intensity, higher = more binding, comparable within an allelic series); in [15], 9.56 upbm affinity estimate (log intensity, higher = more binding, comparable within an allelic series). The binding signal was 9.66 upbm affinity estimate (log intensity, higher = more binding, comparable within an allelic series) in [12] and 9.82 upbm affinity estimate (log intensity, higher = more binding, comparable within an allelic series) in assay [16].

With GTATCATA, the binding signal in assay [13] was 10.3 upbm affinity estimate (log intensity, higher = more binding, comparable within an allelic series); in [14], 10.6 upbm affinity estimate (log intensity, higher = more binding, comparable within an allelic series); in assay [15] it was 11 upbm affinity estimate (log intensity, higher = more binding, comparable within an allelic series).

As for CGCTCCGC, the binding signal was 9.03 upbm affinity estimate (log intensity, higher = more binding, comparable within an allelic series) in [17] and 9.09 upbm affinity estimate (log intensity, higher = more binding, comparable within an allelic series) in assay [18].

As for AGATATAC, the binding signal in assay [3] is 8.24 upbm affinity estimate (log intensity, higher = more binding, comparable within an allelic series); in [6], 8.22 upbm affinity estimate (log intensity, higher = more binding, comparable within an allelic series); in [8], 8.23 upbm affinity estimate (log intensity, higher = more binding, comparable within an allelic series).

As to CGGCCTGC, the binding signal was 8.37 upbm affinity estimate (log intensity, higher = more binding, comparable within an allelic series) in [19] and 8.26 upbm affinity estimate (log intensity, higher = more binding, comparable within an allelic series) in assay [20].

CTGCGGAC: the binding signal is 8.87 upbm affinity estimate (log intensity, higher = more binding, comparable within an allelic series) in [17] and 8.8 upbm affinity estimate (log intensity, higher = more binding, comparable within an allelic series) in [18].

For AGCGCAGG, the binding signal in [19] is 8.41 upbm affinity estimate (log intensity, higher = more binding, comparable within an allelic series); in [20], 8.31 upbm affinity estimate (log intensity, higher = more binding, comparable within an allelic series).

In the case of CCCAGCCG, the binding signal in assay [13] was 9.73 upbm affinity estimate (log intensity, higher = more binding, comparable within an allelic series); in assay [9], 9.41 upbm affinity estimate (log intensity, higher = more binding, comparable within an allelic series); in assay [19], 8.28 upbm affinity estimate (log intensity, higher = more binding, comparable within an allelic series); in assay [14], 9.56 upbm affinity estimate (log intensity, higher = more binding, comparable within an allelic series); in [10], 9.56 upbm affinity estimate (log intensity, higher = more binding, comparable within an allelic series); in [11] it was 9.38 upbm affinity estimate (log intensity, higher = more binding, comparable within an allelic series). The binding signal in [15] is 9.64 upbm affinity estimate (log intensity, higher = more binding, comparable within an allelic series); in assay [12], 9.62 upbm affinity estimate (log intensity, higher = more binding, comparable within an allelic series); in [20] it was 8.32 upbm affinity estimate (log intensity, higher = more binding, comparable within an allelic series); in [16], 9.72 upbm affinity estimate (log intensity, higher = more binding, comparable within an allelic series).

For the sequence GCACGCCC, the binding signal in assay [19] was 8.55 upbm affinity estimate (log intensity, higher = more binding, comparable within an allelic series); in [20] it was 8.44 upbm affinity estimate (log intensity, higher = more binding, comparable within an allelic series).

Take AGCGCCCG: the binding signal in assay [17] is 8.99 upbm affinity estimate (log intensity, higher = more binding, comparable within an allelic series); in assay [18], 8.92 upbm affinity estimate (log intensity, higher = more binding, comparable within an allelic series).

On to CGGCTTCC, for which the binding signal was 9.74 upbm affinity estimate (log intensity, higher = more binding, comparable within an allelic series) in [13]; 9.5 upbm affinity estimate (log intensity, higher = more binding, comparable within an allelic series) in [14]; 9.53 upbm affinity estimate (log intensity, higher = more binding, comparable within an allelic series) in assay [15]; 9.63 upbm affinity estimate (log intensity, higher = more binding, comparable within an allelic series) in assay [16].

As for ACGCCGGG, the binding signal in [13] was 9.71 upbm affinity estimate (log intensity, higher = more binding, comparable within an allelic series); in assay [14], 9.86 upbm affinity estimate (log intensity, higher = more binding, comparable within an allelic series); in [15], 9.92 upbm affinity estimate (log intensity, higher = more binding, comparable within an allelic series); in assay [16] it was 9.88 upbm affinity estimate (log intensity, higher = more binding, comparable within an allelic series).

Turning to AGGCGCCC, the binding signal is 7.72 upbm affinity estimate (log intensity, higher = more binding, comparable within an allelic series) in assay [1]; 7.55 upbm affinity estimate (log intensity, higher = more binding, comparable within an allelic series) in [2]; 7.7 upbm affinity estimate (log intensity, higher = more binding, comparable within an allelic series) in [4]; 7.59 upbm affinity estimate (log intensity, higher = more binding, comparable within an allelic series) in assay [5]; 7.72 upbm affinity estimate (log intensity, higher = more binding, comparable within an allelic series) in assay [7].

Regarding AGCCGGCT, the binding signal in [1] was 7.78 upbm affinity estimate (log intensity, higher = more binding, comparable within an allelic series); in assay [2], 8.13 upbm affinity estimate (log intensity, higher = more binding, comparable within an allelic series); in assay [4], 7.76 upbm affinity estimate (log intensity, higher = more binding, comparable within an allelic series); in [5], 7.76 upbm affinity estimate (log intensity, higher = more binding, comparable within an allelic series); in assay [7], 7.77 upbm affinity estimate (log intensity, higher = more binding, comparable within an allelic series).

As for AACGCGGC, the binding signal in [17] is 9.12 upbm affinity estimate (log intensity, higher = more binding, comparable within an allelic series); in [18], 9.14 upbm affinity estimate (log intensity, higher = more binding, comparable within an allelic series).

For CGGCCACC, the binding signal in assay [19] is 8.41 upbm affinity estimate (log intensity, higher = more binding, comparable within an allelic series); in [20], 8.25 upbm affinity estimate (log intensity, higher = more binding, comparable within an allelic series).

AGGGCCCG: the binding signal in assay [3] is 6.78 upbm affinity estimate (log intensity, higher = more binding, comparable within an allelic series); in assay [6], 7.02 upbm affinity estimate (log intensity, higher = more binding, comparable within an allelic series); in [8], 6.91 upbm affinity estimate (log intensity, higher = more binding, comparable within an allelic series).

On to GCAGTGGC, for which the binding signal is 7.24 upbm affinity estimate (log intensity, higher = more binding, comparable within an allelic series) in [3]; 7.19 upbm affinity estimate (log intensity, higher = more binding, comparable within an allelic series) in assay [6]; 7.24 upbm affinity estimate (log intensity, higher = more binding, comparable within an allelic series) in assay [8].

For the sequence GGCGGACC, the binding signal in assay [1] was 7.72 upbm affinity estimate (log intensity, higher = more binding, comparable within an allelic series); in [2], 7.74 upbm affinity estimate (log intensity, higher = more binding, comparable within an allelic series); in assay [4], 7.74 upbm affinity estimate (log intensity, higher = more binding, comparable within an allelic series); in assay [5], 7.69 upbm affinity estimate (log intensity, higher = more binding, comparable within an allelic series); in [7] it was 7.67 upbm affinity estimate (log intensity, higher = more binding, comparable within an allelic series).

Regarding CATGATCA, the binding signal in [1] was 8.19 upbm affinity estimate (log intensity, higher = more binding, comparable within an allelic series); in assay [2], 9.26 upbm affinity estimate (log intensity, higher = more binding, comparable within an allelic series); in [7] it was 8.21 upbm affinity estimate (log intensity, higher = more binding, comparable within an allelic series).
